Assay [1] can be described thus: small molecules captured by biotinylated probe aFSTL3 – biochemical, small-molecule microarray, fluorescence 635/667, stem cell growth factor project, primary screen (AID 1064).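 Also: measures binding of the biotinylated anti-FSTL3 antibody to printed compounds.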 The conditions noted are these: higher = more signal.
Assay [2] in a line: binders from COS7 lysate, DM2A8 probe, primary screen, torsin A project, cell lysate, small-molecule microarray, fluorescence 635/667 (AID 1065). The settings on record: higher = more signal, COS7 lysate expressing mutant human TOR1A.
Assay [3] in a line: small molecules captured by biotinylated probe aFGF2 – biochemical, small-molecule microarray, fluorescence 635/667, stem cell growth factor project, primary screen (AID 1067).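 Also: measures binding of biotinylated aFGF2 protein to printed compounds on slides; z-score merges feature fluorescence and signal-to-noise across triplicate slides.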 The settings on record: higher = more signal.
Assay [4] can be described thus: small molecules captured by biotinylated probe aFGF10 – biochemical, small-molecule microarray, fluorescence 635/667, stem cell growth factor project, primary screen (AID 1071).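 Also: score merges 667 nm spot intensity and signal to noise from triplicate slides.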 The conditions noted are these: higher = more signal.
Assay [5] deals with Neurogenic locus notch homolog protein 2 (Homo sapiens) (UniProt Q04721). Briefly: small molecules binding Notch2 protein – biochemical, small-molecule microarray, 635 nm fluorescence, stem cell growth factors, primary screen (AID 1073). The conditions noted are these: higher = more signal.
In assay [6] the target is Pro-neuregulin-1, membrane-bound isoform (Homo sapiens) (UniProt Q02297). Nature of the assay: small molecules binding neuregulin-1 protein – biochemical, small-molecule microarray, fluorescence 635/667, psychiatric disease protein project, primary screen (AID 1075).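 Also: score combines 667 nm spot fluorescence with signal to noise.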 The conditions noted are these: NRG1 binding, 635 nm fluorescence, higher = more signal.
The subject of assay [7] is Neuregulin-1 EGF-like domain. Briefly: small molecules binding NRG1 EGF domain – biochemical, small-molecule microarray, 635 nm fluorescence, primary screen (AID 1081).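 Also: binding of the protein to compounds printed on small-molecule microarray slides.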 The settings on record: higher = more signal.
Assay [8] can be described thus: FRG1 expression reporter modulators in myotubes – cell-based, C2C12 myotubes, firefly/Renilla luciferase, luminescence, FRG1 inhibition for FSHD, primary screen (AID 1084). The conditions noted are these: FRG1 promoter luciferase, higher = more signal, called active from +8 up or from −8 down.
Assay [9] can be described thus: small molecules captured by biotinylated probe aFST – biochemical, small-molecule microarray, fluorescence 635/667, stem cell growth factor project, primary screen (AID 1086).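 Also: score merges 667 nm fluorescence with signal-to-noise of each printed compound spot.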 The conditions noted are these: higher = more signal.
Assay [10] can be described thus: binders of probe aHhip on microarray, primary screen, stem cell growth factor project, biochemical, small-molecule microarray, fluorescence 635/667 (AID 1087).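 Also: score merges spot fluorescence at 667nm with spot signal to noise ratio.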 The settings on record: higher = more signal.
Assay [11] deals with PRMT1 (protein arginine N-methyltransferase 1). Briefly: small molecules binding arginine methyltransferase PRMT1 – biochemical, small-molecule microarray, 635 nm fluorescence, primary screen (AID 1088).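 Also: binding of Prmt1 protein to compounds spotted on small-molecule microarray slides.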 The conditions noted are these: higher = more signal.
Assay [12] is described as follows: growth effects on S. cerevisiae YJM789 – YJM789 clinical isolate, OD600, 24 h, basal, primary screen (AID 1089).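 Also: growth of clinical yeast isolate S. cerevisiae YJM 789 seeded 1000 cells per well; test concentration not given here.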 The conditions noted are these: higher = more signal, called active from +8 up or from −8 down.
Assay [13] is described as follows: S. pombe growth modifiers, basal conditions – strain 972, OD600, 24 h, no modulator, primary screen (AID 1090).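 Also: basal condition with compound alone and no growth modifier present; test concentration not given here.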 The conditions noted are these: S. pombe 972 growth, higher = more signal, called active from +8 up or from −8 down.
Assay [14] is described as follows: budding yeast growth modifiers under rapamycin – strain BY4716, OD600, 96 h, primary screen (AID 1091). Also: test concentration not given here. The settings on record: S. cerevisiae BY4716 + rapamycin, higher = more signal, called active from +8 up or from −8 down.
In assay [15] the target is Torsin-1A-interacting protein 2 (Homo sapiens) (UniProt Q8NFQ8). Nature of the assay: small molecules binding lysate-expressed LULL1 – cell lysate, human LULL1 lysate, 635/667 nm fluorescence, primary screen (AID 1092).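 Also: probe is lysate of COS7 cells overexpressing human LULL1; score merges per-feature 667 nm fluorescence with signal-to-noise.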 The settings on record: small-molecule microarray, hLULL1 lysate binding, 635 nm fluorescence; higher = more signal.
Assay [16] in a line: optical density change of DRC41 E. coli – strain DRC41, OD650, 24 h, E. coli filamentation project, primary screen (AID 1093).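 Also: MC1000 strain lacking acrAB efflux and sulA so SOS filamentation is blocked; test concentration not given here.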 The settings on record: E. coli DRC41 growth, higher = more signal, called active from +8 up or from −8 down.
Assay [17] can be described thus: probe aLefty2 binding to arrayed compounds – biochemical, biotinylated probe, 635/667 nm fluorescence, primary screen (AID 1094).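 Also: score merges spot fluorescence near 667 nm with spot signal-to-noise ratio.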 The conditions noted are these: small-molecule microarray, higher = more signal.
Assay [18] deals with Noggin (protein binding on small-molecule microarray). Nature of the assay: small molecules binding Noggin protein – biochemical, 635/667 nm fluorescence, primary screen (AID 1095).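 Also: score merges 667 nm feature fluorescence with signal to noise over triplicate slides.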 The conditions noted are these: 635 nm fluorescence, higher = more signal.
For assay [19], the target named is Neurogenic locus notch homolog protein 3 (Homo sapiens) (UniProt Q9UM47). Nature of the assay: small molecules binding NOTCH3 protein – biochemical, 635/667 nm fluorescence, primary screen (AID 1096). The conditions noted are these: small-molecule microarray, 635 nm fluorescence, higher = more signal.
A short description of assay [20]: probe aEGFR binding to arrayed compounds – biochemical, biotinylated probe, 635/667 nm fluorescence, primary screen (AID 1097).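 Also: probe is a biotinylated anti-EGFR antibody binding compounds printed on slides; score combines fluorescence near 667 nm and signal to noise of each spot.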 The conditions noted are these: small-molecule microarray, higher = more signal.

Active and inactive are the calls of the source.

Chain of Neurogenic locus notch homolog protein 3 (Homo sapiens) (Q9UM47 whole entry, looked up): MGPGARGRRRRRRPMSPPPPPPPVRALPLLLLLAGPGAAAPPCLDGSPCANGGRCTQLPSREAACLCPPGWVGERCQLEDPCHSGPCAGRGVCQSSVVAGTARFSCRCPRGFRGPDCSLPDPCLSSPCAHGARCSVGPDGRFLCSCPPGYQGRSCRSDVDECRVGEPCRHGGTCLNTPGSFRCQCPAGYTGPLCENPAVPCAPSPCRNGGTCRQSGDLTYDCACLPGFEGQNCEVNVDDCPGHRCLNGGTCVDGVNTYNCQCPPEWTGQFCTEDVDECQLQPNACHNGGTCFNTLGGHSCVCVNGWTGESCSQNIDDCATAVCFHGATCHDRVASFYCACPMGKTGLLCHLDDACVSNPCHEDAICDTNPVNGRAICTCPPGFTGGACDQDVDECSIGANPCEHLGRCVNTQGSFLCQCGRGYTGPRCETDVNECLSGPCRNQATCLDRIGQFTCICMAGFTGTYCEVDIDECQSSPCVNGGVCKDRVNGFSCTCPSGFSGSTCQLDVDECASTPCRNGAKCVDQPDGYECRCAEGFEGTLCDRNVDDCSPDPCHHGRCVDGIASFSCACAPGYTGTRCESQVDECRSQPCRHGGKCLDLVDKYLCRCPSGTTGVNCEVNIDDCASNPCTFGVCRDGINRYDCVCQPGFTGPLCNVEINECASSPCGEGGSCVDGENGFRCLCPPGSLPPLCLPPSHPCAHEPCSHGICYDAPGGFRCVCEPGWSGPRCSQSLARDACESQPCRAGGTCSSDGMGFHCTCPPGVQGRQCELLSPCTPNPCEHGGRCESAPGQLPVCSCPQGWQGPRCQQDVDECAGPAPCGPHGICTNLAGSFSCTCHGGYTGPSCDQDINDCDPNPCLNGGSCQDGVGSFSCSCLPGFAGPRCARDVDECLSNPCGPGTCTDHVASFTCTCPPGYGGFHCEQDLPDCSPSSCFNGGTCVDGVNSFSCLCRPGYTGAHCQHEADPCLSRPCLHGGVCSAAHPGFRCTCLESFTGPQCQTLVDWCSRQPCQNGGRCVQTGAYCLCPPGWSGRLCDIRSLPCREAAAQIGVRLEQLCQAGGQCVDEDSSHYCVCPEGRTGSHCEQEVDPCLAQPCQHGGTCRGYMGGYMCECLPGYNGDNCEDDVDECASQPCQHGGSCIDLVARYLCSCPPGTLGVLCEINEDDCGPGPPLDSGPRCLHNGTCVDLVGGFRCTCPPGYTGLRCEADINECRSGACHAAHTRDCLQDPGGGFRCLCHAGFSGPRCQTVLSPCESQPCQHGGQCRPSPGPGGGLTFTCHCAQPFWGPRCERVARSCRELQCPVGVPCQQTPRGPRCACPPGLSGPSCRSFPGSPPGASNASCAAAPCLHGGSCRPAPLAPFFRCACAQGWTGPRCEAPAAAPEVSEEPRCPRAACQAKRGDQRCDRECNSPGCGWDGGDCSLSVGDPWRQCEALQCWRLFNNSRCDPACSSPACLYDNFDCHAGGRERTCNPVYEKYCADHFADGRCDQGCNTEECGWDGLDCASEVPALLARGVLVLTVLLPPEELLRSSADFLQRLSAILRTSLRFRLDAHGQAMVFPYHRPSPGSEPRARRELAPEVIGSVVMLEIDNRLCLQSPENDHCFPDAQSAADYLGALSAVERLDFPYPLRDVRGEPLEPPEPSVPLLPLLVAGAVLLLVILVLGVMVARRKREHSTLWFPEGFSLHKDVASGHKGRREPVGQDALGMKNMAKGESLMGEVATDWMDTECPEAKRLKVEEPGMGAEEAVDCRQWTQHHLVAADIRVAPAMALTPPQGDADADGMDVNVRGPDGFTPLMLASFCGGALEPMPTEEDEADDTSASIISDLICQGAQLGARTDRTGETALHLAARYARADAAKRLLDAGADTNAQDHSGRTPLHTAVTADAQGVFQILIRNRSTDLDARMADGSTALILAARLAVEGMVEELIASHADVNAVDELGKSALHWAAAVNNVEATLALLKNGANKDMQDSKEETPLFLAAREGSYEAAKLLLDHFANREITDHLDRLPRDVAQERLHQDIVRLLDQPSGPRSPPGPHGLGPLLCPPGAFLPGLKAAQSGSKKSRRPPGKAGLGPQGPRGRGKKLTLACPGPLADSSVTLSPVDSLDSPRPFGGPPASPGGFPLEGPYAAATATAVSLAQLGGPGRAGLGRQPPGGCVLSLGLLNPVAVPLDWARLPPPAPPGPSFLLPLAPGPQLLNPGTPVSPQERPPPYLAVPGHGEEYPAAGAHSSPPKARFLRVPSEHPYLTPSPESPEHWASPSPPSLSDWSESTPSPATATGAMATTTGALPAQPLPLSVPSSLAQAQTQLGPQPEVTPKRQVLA
Chain of Neurogenic locus notch homolog protein 2 (Homo sapiens) (Q04721 whole entry, looked up, canonical isoform): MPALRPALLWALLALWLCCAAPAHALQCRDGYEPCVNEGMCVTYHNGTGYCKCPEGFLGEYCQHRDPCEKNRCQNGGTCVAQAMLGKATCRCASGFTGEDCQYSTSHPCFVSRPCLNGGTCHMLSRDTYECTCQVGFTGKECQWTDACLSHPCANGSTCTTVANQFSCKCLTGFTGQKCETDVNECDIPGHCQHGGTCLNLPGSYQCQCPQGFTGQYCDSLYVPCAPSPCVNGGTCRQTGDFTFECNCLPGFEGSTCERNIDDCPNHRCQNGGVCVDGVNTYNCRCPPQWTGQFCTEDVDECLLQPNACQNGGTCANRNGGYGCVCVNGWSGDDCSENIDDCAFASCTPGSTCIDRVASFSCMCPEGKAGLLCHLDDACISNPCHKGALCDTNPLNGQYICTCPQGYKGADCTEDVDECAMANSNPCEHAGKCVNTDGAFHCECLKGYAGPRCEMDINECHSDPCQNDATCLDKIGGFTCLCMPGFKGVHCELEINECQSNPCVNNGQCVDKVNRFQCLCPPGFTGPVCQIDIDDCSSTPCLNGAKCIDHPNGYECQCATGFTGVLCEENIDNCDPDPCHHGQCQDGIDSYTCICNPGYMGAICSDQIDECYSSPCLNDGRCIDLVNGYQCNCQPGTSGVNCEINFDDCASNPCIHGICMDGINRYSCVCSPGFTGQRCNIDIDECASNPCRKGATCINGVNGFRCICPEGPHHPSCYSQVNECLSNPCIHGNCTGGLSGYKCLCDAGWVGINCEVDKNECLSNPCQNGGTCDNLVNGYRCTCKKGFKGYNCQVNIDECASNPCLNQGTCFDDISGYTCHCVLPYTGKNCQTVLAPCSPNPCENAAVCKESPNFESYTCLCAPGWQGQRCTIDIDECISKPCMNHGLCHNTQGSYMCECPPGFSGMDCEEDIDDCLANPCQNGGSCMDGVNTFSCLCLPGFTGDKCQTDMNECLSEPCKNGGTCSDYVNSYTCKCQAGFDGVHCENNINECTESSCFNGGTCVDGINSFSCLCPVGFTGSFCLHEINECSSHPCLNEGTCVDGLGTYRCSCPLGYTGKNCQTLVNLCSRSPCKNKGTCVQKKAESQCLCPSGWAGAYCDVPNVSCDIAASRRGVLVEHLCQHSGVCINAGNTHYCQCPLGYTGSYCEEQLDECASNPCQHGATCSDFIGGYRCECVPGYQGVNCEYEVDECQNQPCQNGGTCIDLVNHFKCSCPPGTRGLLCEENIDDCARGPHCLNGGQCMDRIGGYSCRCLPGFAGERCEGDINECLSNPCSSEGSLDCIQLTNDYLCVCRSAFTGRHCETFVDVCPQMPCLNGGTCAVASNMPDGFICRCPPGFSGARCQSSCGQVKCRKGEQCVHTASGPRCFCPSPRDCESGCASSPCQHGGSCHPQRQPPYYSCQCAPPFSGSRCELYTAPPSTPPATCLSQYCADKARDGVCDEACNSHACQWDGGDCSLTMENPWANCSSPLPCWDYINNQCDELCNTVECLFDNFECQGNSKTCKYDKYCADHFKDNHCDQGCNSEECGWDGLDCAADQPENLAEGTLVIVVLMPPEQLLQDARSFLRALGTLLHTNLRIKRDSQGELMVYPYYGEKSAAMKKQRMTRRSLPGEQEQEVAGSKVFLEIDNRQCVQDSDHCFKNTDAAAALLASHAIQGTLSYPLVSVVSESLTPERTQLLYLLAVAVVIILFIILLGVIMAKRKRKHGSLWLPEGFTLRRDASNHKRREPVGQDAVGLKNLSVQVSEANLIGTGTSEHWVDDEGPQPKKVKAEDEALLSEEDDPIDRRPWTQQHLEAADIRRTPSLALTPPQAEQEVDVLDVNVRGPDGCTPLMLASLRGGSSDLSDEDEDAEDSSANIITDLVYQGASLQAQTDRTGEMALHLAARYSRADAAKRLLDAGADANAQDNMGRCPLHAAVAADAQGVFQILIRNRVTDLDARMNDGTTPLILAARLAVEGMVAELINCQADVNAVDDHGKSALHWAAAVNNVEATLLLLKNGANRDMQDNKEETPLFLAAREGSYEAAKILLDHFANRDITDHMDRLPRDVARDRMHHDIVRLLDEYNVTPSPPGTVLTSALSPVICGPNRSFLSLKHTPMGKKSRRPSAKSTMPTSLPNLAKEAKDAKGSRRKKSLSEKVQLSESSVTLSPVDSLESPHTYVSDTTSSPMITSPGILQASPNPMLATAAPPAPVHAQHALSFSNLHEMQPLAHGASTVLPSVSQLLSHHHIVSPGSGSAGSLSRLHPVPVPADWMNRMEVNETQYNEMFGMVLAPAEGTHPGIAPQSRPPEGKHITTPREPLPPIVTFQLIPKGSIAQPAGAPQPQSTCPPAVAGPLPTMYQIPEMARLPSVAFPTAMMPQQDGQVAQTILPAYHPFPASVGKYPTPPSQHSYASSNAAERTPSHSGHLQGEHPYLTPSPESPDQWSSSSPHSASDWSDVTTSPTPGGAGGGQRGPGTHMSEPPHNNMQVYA

On to `CN1C(=O)C2C=CC(C(O)C3=C[C@H]4C[C@@H](C3)C4(C)C)N(Nc3ccc([N+](=O)[O-])cc3[N+](=O)[O-])C2C1=O` (stereo not given in full), for which the composite z-score in [1] turned out to be 0.574; in assay [2], 0.156; in assay [3] it was 0.15; in assay [4] it was 0.733; in assay [5] it was 1.66; in assay [6], 1.51. For the same compound, the composite z-score turned out to be 1.33 in [7]; 0.642 in [9]; 0.0826 in assay [10]; 1.49 in assay [11]; 3.28 in assay [15]; 0.256 in assay [17]. Besides, the composite z-score in assay [18] was determined as 0.0179; in [19], 1.02; in [20], 0.213. Further, the z-score in assay [8] is 0.0285 (inactive); in assay [12], 1.07 (inactive); in [13], 0.595 (inactive); in assay [14], 1.96 (inactive); in assay [16], -0.43 (inactive).
As for `COc1ccc([Si](C)(C)[C@@H]2[C@@H](CCO)O[C@]3(C(=O)N(Cc4cccc(N5CCCCC5=O)c4)c4ccccc43)[C@H]2C)cc1`, the composite z-score in assay [1] was -0.191; in assay [2], 0.692; in [3], -0.134; in [4], 0.877; in assay [5], 0.869; in [6] it was 1.06. Moreover, the composite z-score is 0.967 in assay [7]; 0.263 in assay [9]; -0.0618 in [10]; 1.56 in assay [11]; 2.54 in [15]; -0.0915 in assay [17]. The figures for the composite z-score in assay [18], in assay [19] and in assay [20] were 1.22, 1.09 and -0.0442, respectively. For the same compound, the z-score in assay [8] was -3.27 (inactive); in assay [12], 2.34 (inactive); in assay [13], -0.486 (inactive); in [14] it was 5.16 (inactive); in [16], -0.0838 (inactive).
Regarding `[N-]=[N+]=NCc1ccccc1C[C@]1(C(=O)NCCN2CCOCC2)N=C(c2ccc(OCCCO)cc2)O[C@H]1c1ccccc1CN=[N+]=[N-]`, the composite z-score in [1] is -0.199; in assay [2], -0.671; in assay [3] it was 0.0011; in assay [4], 1.12; in [5] it was 1.03; in assay [6], 1.11. Further, the composite z-score in assay [7] is 1.2; in assay [9] it was 1.26; in [10], 0.0139; in assay [11], 1.53; in assay [15], -3.05; in assay [17], 0.111. Also, the composite z-score in [18] amounted to 1.16; in [19], 1.08; in assay [20], 0.0278. The z-score in assay [8] is -0.0883 (inactive); in assay [12], -2.57 (inactive); in assay [13], -0.847 (inactive); in assay [14] it was -0.802 (inactive); in assay [16], 1.2 (inactive).
Consider `CCOC(=O)C[C@H]1[C@H](OC(=O)c2ccccc2-c2ccccc2)[C@@H](NC(=O)c2ccc(-c3ccccc3)cc2)c2cc(OCCCO)ccc2N1C(=O)c1ccccc1`, for which the composite z-score is -0.491 in assay [1]; 0.167 in [2]; -0.0428 in assay [3]; 0.69 in [4]; 0.56 in assay [5]; 0.106 in [6]. Also, the composite z-score in assay [7] was 0.787; in [9], 0.342; in assay [10] it was 0.177; in assay [11] it was 0.997; in [15], 1.99; in assay [17], -0.0888. The composite z-score in [18] was determined as 0.603; in [19] it was 0.695; in assay [20], 0.104. The z-score was -0.172 (inactive) in [8]; 0.742 (inactive) in assay [12]; 0.5 (inactive) in [13]; 1.7 (inactive) in assay [14]; 1.04 (inactive) in assay [16].
As to `COc1ccc([Si](C)(C)[C@H]2[C@H](CC(=O)N3CCC[C@H]3CO)O[C@@]3(C(=O)N(Cc4cccc(N5CCC5=O)c4)c4ccccc43)[C@@H]2C)cc1`, the composite z-score is -0.226 in assay [1]; 0.149 in assay [2]; 0.0496 in assay [3]; 1 in assay [4]; 1.01 in assay [5]; 0.865 in assay [6]. Moreover, the composite z-score is 1.32 in assay [7]; 0.774 in assay [9]; -0.253 in assay [10]; 1.55 in assay [11]; 2.6 in [15]; 0.226 in assay [17]. In addition, the composite z-score in [18] turned out to be 1; in assay [19] it was 1.13; in assay [20] it was 0.133. The z-score in assay [8] is -4.15 (inactive); in assay [12], -0.795 (inactive); in assay [13] it was 0.289 (inactive); in [14] it was -0.743 (inactive); in assay [16] it was 1.24 (inactive).

The values are drawn from PubChem BioAssay.
